Sampled rows, rich in hits. Any-hit rate of the full collection: about 4%.
Rv3671c inh – inhibits the M. tuberculosis serine protease Rv3671c; P9WHR9; inhibition, % at 5.96 µM; actives 0.048% (n = 320,000); AID 2606; in the data active means inhibition above about 38%;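 further: extracellular domain of Rv3671c used as enzyme; 0% = enzyme with DMSO and 100% = no enzyme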
RecA splice inh – inhibitors of M. tuberculosis RecA intein splicing | P9WHJ3 | cell-free RecA intein splicing, fluorescence | inhibition, % (concentration not given with the values) | actives 0.75% (n = 290,000) | AID 2221; in the data active means inhibition above about 30%; inconclusive means no clear call, values can overlap the other calls;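 further: 0% = vehicle wells and 100% = reference inhibitor control wells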
Mtb betalactam – beta-lactam sensitization of Mtb H37Rv | actives 0.27% (n = 330,000) | M. tuberculosis H37Rv growth with meropenem, percent inhibition | AID 434955 | inhibition, % at 25 µM; call rule not given here;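 further: growth measured after seven days incubation then overnight dye step; 0% = bacteria only wells and 100% = bacteria with antibiotic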
FBA Mtb inh – inhibits M. tuberculosis FBA enzyme. P9WQA3. purified M. tuberculosis FBA, fluorescence read-out. inhibition, % at 1 µM. actives 2.3% (n = 360,000);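 further: 0% = vehicle and 100% = reference inhibitor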
GDH-TPI counter-1 – GDH-TPI coupled enzyme inhibition counter-screen. GDH-TPI coupled enzyme counterscreen, NADH absorbance. inhibition, % at 4.8 µM. actives 1.2% (n = 360,000). AID 588335; in the data active means inhibition above about 30%;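 further: 0% = DMSO wells and 100% = wells lacking the enzyme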
Mtb UGM inh – Mtb UDP-galactopyranose mutase inhibition | purified UGM, fluorescence polarization probe displacement | inhibition, % at 10 µM | actives 0.06% (n = 320,000) | AID 504406; in the data active means inhibition above about 10%, passing the limit was not always enough; inconclusive means no clear call, values can overlap the other calls
Target sequence (P9WIQ1 whole entry, looked up): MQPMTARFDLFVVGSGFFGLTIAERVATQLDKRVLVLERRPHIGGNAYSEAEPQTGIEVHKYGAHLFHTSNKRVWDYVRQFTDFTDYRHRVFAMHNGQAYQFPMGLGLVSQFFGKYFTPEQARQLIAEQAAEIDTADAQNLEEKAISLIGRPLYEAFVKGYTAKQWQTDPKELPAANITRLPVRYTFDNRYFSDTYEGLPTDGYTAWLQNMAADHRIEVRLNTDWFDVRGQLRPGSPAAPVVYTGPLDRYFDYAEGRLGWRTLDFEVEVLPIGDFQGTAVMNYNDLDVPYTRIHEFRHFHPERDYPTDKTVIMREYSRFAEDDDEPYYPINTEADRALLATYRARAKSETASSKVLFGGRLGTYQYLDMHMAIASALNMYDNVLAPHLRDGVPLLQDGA
Mtb FBA inh conf – confirmation of M. tuberculosis fructose-bisphosphate aldolase inhibitors; shares compounds with FBA Mtb inh; purified M. tuberculosis FBA, fluorescence read-out; inhibition, % at 1 µM; actives 78% (n = 5,600); AID 651616;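 further: 0% = vehicle wells and 100% = reference inhibitor wells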
GDH-TPI counter-2 – inhibits GDH-TPI coupling enzymes, flagging Mtb FBA hits; inhibition, % at 1 µM; GDH-TPI coupled enzyme counterscreen, fluorescence; actives 81% (n = 5,600); AID 652141; shares compounds with FBA Mtb inh; in the data active means inhibition above about 10%
Active calls of the source: *; ? = inconclusive; . = no result given; + = active, no number. Unless noted, no stated cut-off is given here; in the data, active means inhibition above about 27%; inactive means the rest.

SMILES	Rv3671c inh	RecA splice inh	Mtb betalactam	FBA Mtb inh	GDH-TPI counter-1	Mtb UGM inh	Mtb FBA inh conf	GDH-TPI counter-2
COc1ccccc1CCNC(=O)c1nccnc1C(=O)O	4	8	0	2	1	-2	.	.
CCc1cc(=O)oc2cc(OCC=C(C)C)ccc12	-4	2	-2	36*	4	1	35*	30*
COc1ccc(Cc2[nH]n3c(=O)cc(C)nc3c2-c2ccccc2)cc1	12	5	-5	27*	0	2	157*	147*
CCNC(=O)NC(=O)COC(=O)c1ccccc1SCC(=O)NC(=O)NCC	-10	-22	16	79*	20	2	18	8
CC1(C)Oc2ccc3ccc(=O)oc3c2C[C@H]1O	5	-3	-2	88*	16	1	149*	113*
CCCC(C(=O)NNC(=O)c1cc(C)oc1C)c1ccccc1 (stereo not given)	7	.	-1	3	2	4	.	.
CCc1c(C)nc2ncnn2c1Nc1ccc(C#N)c(Cl)c1	1	0	-6	3	25	3	.	.
O=c1oc(-c2ccccc2)cc2ccccc12	.	.	.	44*	11	.	71*	47*
COCCNC(=O)c1ccc(-c2cn[nH]c2)c2ccoc12	.	.	.	57*	12	.	43*	37*
CCOc1ccc2c(=O)c(Oc3ccccc3OCC)coc2c1	-2	-1	-7	-1	4	-1	.	.
CN(C)CC/C=C1\c2ccccc2Sc2ccc(Cl)cc21	4	4	80	5	4	4	.	.
Cc1ccc(-c2nc3c(c(=O)[nH]c(=O)n3Cc3ccccc3)n2C)s1	-17	1	-10	.	.	0	.	.
COc1ccc(-n2c(=S)[nH]c3sc(-c4ccccc4)cc3c2=O)c(OC)c1	7	0	45	2	21	1	.	.
COc1ccc(OC)c(/C=N/NC(=O)CCc2ccc(O)c(O)c2)c1	7	-6	-3	43*	5	5	127*	99*
Cc1ccc2nc(C3CCCCC3)c(Cc3cccc(F)c3)n2c1	.	.	.	14	.	.	.	.
COC(=O)C1=CN(Cc2cccs2)C=C(C(=O)OC)C1c1cccc(Cl)c1	-17	-6	-3	71*	7	-1	65*	53*
O=C1c2cccc3cccc(c23)C(=O)N1c1ccccn1	5	1	-5	51*	9	-2	-16	-16
CC(C)(C)Nc1c2ccccc2nc2ccccc12	-16	16	-2	42*	-5	0	94*	71*
Cc1[nH]n2c(=O)c3c(nc2c1-c1ccc(F)cc1)CCCC3	1	-4	100	5	4	-1	.	.
OC(c1ccccc1)(c1nc(-c2cc(F)cc(F)c2)cs1)C(F)(F)F (stereo not given)	.	.	.	-2	5	.	.	.
CCOC(=O)N1CCN(C(=O)Nc2cccc3ccccc23)CC1	-2	1	4	31*	-5	.	170*	156*
CNc1cncc(-c2cc(C)c(O)c(C)c2)n1	.	.	.	20	15	.	.	.
CC(C)Cc1nc(N2CCN(C(=O)c3ccccc3)CC2)c(C#N)c2c1CCC2	8	26	23	12	-16	-1	.	.
COc1cc(C(=O)NCCCNc2nc3cc(C)cc(C)c3cc2C#N)cc(OC)c1OC	-2	-13	5	32*	14	0	85*	55*
CC(C)c1ccc(S(=O)(=O)N2CCN(CC(O)CN3CCOCC3)CC2)cc1 (stereo not given)	9	.	12	51*	-1	0	82*	70*
SMILES	Rv3671c inh	RecA splice inh	Mtb betalactam	FBA Mtb inh	GDH-TPI counter-1	Mtb UGM inh	Mtb FBA inh conf	GDH-TPI counter-2
CCc1cc(=O)oc2cc(C)cc(OC(C)C(=O)NCCN3CCOCC3)c12 (stereo not given)	5	1	0	44*	1	3	2	1
COc1cc2oc(=O)ccc2c(OC)c1CC(O)C(C)(C)O (stereo not given)	6	-3	-9	4	6	-3	.	.
O=c1cc(-c2ccccc2)oc2cc(O)c(O)c(O)c12	-3	.	2	-1	16	.	.	.
COc1ccc(C2CC(c3cccs3)=NN2S(=O)(=O)c2ccc(C)cc2)cc1 (stereo not given)	1	5	-13	0	9	4	.	.
CC(=O)OCC1OC(Sc2cccc3cccnc23)C(OC(C)=O)C(OC(C)=O)C1OC(C)=O (stereo not given)	-1	0	-10	36*	-3	1	+	159*
O=C(NCC1CC1)c1ccc(-c2cn[nH]c2)c2ccoc12	.	.	.	27*	6	.	43*	31*
O=C(c1ccccc1)N1CCCCCC1	-10	-2	-10	3	13	-1	.	.
CCc1c(C)c2ccc(OCC(=O)NCC3CCC(C(=O)O)CC3)c(C)c2oc1=O (stereo not given)	8	-2	-5	38*	5	0	167*	134*
CC1CCN(C(=O)CSc2nnc(-c3ccccc3F)o2)CC1	-6	-2	28	-3	-1	0	.	.
COc1ccc2cc(C(=O)CS(=O)(=O)c3ccccc3)c(=O)oc2c1	-2	1	-7	57*	23	4	56*	46*
Cc1ccc(Oc2coc3cc(OC(=O)c4cccs4)ccc3c2=O)cc1	-11	12	15	10	-3	1	.	.
Cc1c(C)c2ccc(OC(C)C(=O)NCCCN3CCOCC3)c(C)c2oc1=O (stereo not given)	4	-2	-3	32*	-1	0	74*	60*
COc1ccc(CCNc2nc(=O)[nH]nc2C)cc1OC	2	.	-4	0	2	-3	.	.
Cn1cccc1C(NC(=O)c1ccccc1)C(Cl)(Cl)Cl (stereo not given)	-1	2	-2	2	0	2	.	.
O=C(Nc1ccc(N2CCCC(O)C2)cc1)c1snc2c(=O)[nH]cnc12 (stereo not given)	6	-1	5	-4	19	0	.	.
COc1cc2c(cc1NC(=S)Nc1ccccc1C)oc1ccccc12	4	1	82	111*	36*	0	56*	43*
Cn1c(=O)c2c(nc(C(O)c3ccccc3)n2C)n(C)c1=O (stereo not given)	.	.	.	-1	-1	.	.	.
CCn1c2ccccc2c(=O)c2ccccc21	-4	-273	-4	87*	7	3	5	-4
CCCOC(=O)COc1cc(C)cc2oc(=O)c3c(c12)CCC3	-9	0	-5	13	17	3	.	.

Assay outcomes: PubChem BioAssay, several laboratories
